# Test results reported in PubChem BioAssay (EPA / NIEHS).
# Records with an inconclusive call do not appear. More than one record can exist for a structure, and the calls need not agree. Active and inactive are the calls of the source. How the source made its calls: active means hit-call score of the fitted dose curve at least 0.9, where 1 is the maximum; inconclusive means response in the unintended direction; inactive means score below 0.9.
# Key:
# [1] = ACEA_AR_agonist_AUC_viability: ACEA Biosciences xCELLigence Real-Time Cell Analysis on Androgen Receptor Agonism for Viability (AID 2283775);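 on AC50: viability read 80 hours after compound addition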
# In short: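 Read-out is area under the impedance curve at 80 h post-dose in 22Rv1 cells, with DMSO as baseline and signal loss taken as reduced viability. Compounds ran in duplicate from 100 uM final.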
# [2] = ACEA_AR_antagonist_AUC_viability: ACEA Biosciences xCELLigence Real-Time Cell Analysis on Androgen Receptor Antagonism for Viability (AID 2283776);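 further: 22Rv1 human prostate cancer cells growing on impedance electrode plates; area under impedance growth curve at 80 h after dosing as viability; hits lower the growth signal relative to DMSO meaning cytotoxicity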
# In short: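 Viability endpoint from label-free cell-index monitoring: 22Rv1 cultures treated with an eight-point 1:4 dilution series starting at 100 uM final, AUC at 80 h fitted against DMSO.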
# [3] = ACEA_ER_AUC_viability: ACEA Biosciences xCELLigence Real-Time Cell Analysis on Estrogen Receptor Agonism for Viability (AID 2283782);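 further: continuous compound exposure with impedance area under curve over 80 h; hit means loss of impedance signal meaning reduced cell growth or viability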
# In short: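 T-47D human breast cells in phenol red-free RPMI1640 with 10% charcoal-stripped FBS were dosed with an 8-point 1:4 dilution series from 100 uM top final concentration, in duplicate. Impedance-based growth was followed for 80 h; AUC analysed versus DMSO.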
# [4] = biological target: zebrafish Estrogen Receptor (ESR1), esr1 (gene 259252) (UniProt P57717); experiment: ATG_zfER1_XSP1: Attagene TRANS-FACTORIAL Multi-Species (XSP1) HepG2 Assay for zebrafish Estrogen Receptor (ESR1) (AID 2283772)
# zebrafish Estrogen Receptor (ESR1), esr1 (gene 259252), sequence (P57717 whole entry, looked up, the tested form may be a part): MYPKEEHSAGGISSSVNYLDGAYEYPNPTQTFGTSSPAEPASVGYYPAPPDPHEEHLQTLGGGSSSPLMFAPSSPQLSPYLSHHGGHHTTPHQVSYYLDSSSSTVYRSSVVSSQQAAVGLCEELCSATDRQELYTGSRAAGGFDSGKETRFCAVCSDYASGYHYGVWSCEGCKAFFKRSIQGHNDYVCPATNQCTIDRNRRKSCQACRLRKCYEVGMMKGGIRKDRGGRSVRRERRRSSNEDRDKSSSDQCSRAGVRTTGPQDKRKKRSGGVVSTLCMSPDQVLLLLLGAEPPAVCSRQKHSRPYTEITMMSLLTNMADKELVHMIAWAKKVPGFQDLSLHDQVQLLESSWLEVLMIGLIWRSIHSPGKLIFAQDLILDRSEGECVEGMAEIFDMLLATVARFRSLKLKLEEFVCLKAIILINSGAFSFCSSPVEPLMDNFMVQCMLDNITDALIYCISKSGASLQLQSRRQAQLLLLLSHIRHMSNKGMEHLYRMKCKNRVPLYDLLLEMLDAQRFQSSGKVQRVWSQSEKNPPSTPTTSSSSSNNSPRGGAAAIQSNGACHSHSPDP
# In short: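 Readout: fluorescent reporter mRNA, RT-PCR plus FAM labelling, HpaI digest, capillary electrophoresis; gain-of-signal fit vs DMSO. HepG2, transient multi-reporter TRANS (NR-GAL4 chimera), 24 h chemical exposure, 3 nM 6-alpha-fluorotestosterone co-added.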
# [5] = test system: zebrafish Estrogen Receptor (ESR2B), gene 317733; experiment: ATG_zfER2b_XSP1: Attagene TRANS-FACTORIAL Multi-Species (XSP1) HepG2 Assay for zebrafish Estrogen Receptor (ESR2B) (AID 2283773)
# In short: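 HepG2 cells transiently transfected with multiple GAL4-UAS reporter units expressing chimeric zebrafish ER2b-Gal4; 24 h chemical exposure with 3 nM 6-alpha-fluorotestosterone present. Reporter mRNA measured by RT-PCR and capillary electrophoresis; gain of signal fitted versus DMSO.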
# [6] = test system: frog Estrogen Receptor (ESR2), gene 100174814; experiment: ATG_frER2_XSP1: Attagene TRANS-FACTORIAL Multi-Species (XSP1) HepG2 Assay for frog Estrogen Receptor (ESR2) (AID 2283774)
# In short: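 HepG2 cells transiently transfected with GAL4-UAS multiplexed reporter units expressing chimeric NR-Gal4 proteins; reporter mRNA measured 24 h after dosing by RT-PCR, FAM labeling, HpaI digestion and capillary electrophoresis. Gain-of-signal relative to DMSO; 3 nM 6-alpha-fluorotestosterone present.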
# [7] = test system: zebrafish Estrogen Receptor (ESR2A), gene 317734; experiment: ATG_zfER2a_XSP1: Attagene TRANS-FACTORIAL Multi-Species (XSP1) HepG2 Assay for zebrafish Estrogen Receptor (ESR2A) (AID 2283778)
# In short: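 HepG2 cells transiently transfected with multiplexed GAL4-UAS reporter units and chimeric NR-GAL4 receptors; 24 h compound exposure with 3 nM 6-alpha-fluorotestosterone present. Reporter mRNA quantified by RT-PCR and capillary electrophoresis, gain-of-signal fitted relative to DMSO.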
# [8] = biological target: chicken Estrogen Receptor (ESR1), ESR1 (gene 396099) (UniProt P06212); experiment: ATG_chERa_XSP1: Attagene TRANS-FACTORIAL Multi-Species (XSP1) HepG2 Assay for chicken Estrogen Receptor (ESR1) (AID 2283779)
# chicken Estrogen Receptor (ESR1), ESR1 (gene 396099), sequence (P06212 whole entry, looked up, the tested form may be a part): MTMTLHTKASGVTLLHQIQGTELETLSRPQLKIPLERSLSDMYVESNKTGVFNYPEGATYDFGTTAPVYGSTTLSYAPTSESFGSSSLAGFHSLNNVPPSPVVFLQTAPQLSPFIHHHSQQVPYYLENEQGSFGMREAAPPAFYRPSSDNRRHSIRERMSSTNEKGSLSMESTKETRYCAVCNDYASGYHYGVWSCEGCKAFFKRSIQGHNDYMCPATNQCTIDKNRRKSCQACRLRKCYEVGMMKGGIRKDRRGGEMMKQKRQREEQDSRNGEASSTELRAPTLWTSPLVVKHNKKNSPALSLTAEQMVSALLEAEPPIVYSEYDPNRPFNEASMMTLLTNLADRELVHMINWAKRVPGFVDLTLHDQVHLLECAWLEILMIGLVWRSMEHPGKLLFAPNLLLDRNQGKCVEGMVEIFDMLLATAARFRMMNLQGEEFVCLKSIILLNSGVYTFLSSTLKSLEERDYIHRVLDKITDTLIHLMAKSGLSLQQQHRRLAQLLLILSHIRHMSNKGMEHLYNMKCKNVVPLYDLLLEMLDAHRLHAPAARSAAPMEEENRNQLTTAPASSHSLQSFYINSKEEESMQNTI
# In short: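 HepG2 cells transiently transfected with multiplexed GAL4-UAS reporter units expressing chimeric NR-Gal4 proteins; 3 nM 6-alpha-fluorotestosterone present. Reporter mRNA measured 24 h after dosing by RT-PCR, FAM labelling, HpaI digest and capillary electrophoresis; gain of signal versus DMSO.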
# [9] = biological target: Estrogen receptor (Homo sapiens) (UniProt P03372); experiment: ATG_hERa_XSP1: Attagene TRANS-FACTORIAL Multi-Species (XSP1) HepG2 Assay for human Estrogen Receptor (ESR1) (AID 2283780)
# Estrogen receptor (Homo sapiens), sequence (P03372 whole entry, looked up, the tested form may be a part): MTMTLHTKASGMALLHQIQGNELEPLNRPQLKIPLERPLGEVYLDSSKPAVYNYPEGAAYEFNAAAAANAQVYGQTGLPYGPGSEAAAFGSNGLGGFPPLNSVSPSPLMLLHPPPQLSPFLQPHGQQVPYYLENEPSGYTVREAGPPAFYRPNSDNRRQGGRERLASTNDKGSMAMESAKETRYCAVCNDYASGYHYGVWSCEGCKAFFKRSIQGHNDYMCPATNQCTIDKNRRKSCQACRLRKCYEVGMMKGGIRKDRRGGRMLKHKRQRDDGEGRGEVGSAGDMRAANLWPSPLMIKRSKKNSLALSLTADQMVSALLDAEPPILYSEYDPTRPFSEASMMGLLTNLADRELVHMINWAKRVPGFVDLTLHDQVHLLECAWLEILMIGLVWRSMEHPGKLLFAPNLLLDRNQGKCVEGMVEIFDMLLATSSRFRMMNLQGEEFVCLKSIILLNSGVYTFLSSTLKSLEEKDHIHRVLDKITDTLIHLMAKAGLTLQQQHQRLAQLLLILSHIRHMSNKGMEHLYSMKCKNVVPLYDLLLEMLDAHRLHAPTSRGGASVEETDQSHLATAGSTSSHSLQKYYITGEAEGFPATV
# In short: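 HepG2 cells transiently transfected with GAL4-UAS reporter units and chimeric NR-Gal4 constructs; 24 h after dosing, reporter mRNA quantified by RT-PCR and capillary electrophoresis. Medium contained 3 nM 6-alpha-fluorotestosterone; activity fitted as gain-of-signal versus DMSO.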
# [10] = test system: turtle Estrogen Receptor (ESR1), gene 101933533; experiment: ATG_trERa_XSP1: Attagene TRANS-FACTORIAL Multi-Species (XSP1) HepG2 Assay for turtle Estrogen Receptor (ESR1) (AID 2283781)
# In short: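 HepG2 cells transiently transfected with GAL4-UAS reporter units and chimeric NR-Gal4 constructs, dosed for 24 h with 3 nM 6-alpha-fluorotestosterone present. Reporter mRNA was quantified by RT-PCR, fluorescent labelling and capillary electrophoresis, with gain of signal fitted relative to DMSO.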
# [11] = STM_H9_NormalizedViability: Cytotoxicity Assessment at 120 hours in the Stemina devTOX quickPredict H9 human embryonic stem cell (hESC)-based Assay (AID 2283784)
# In short: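 Chemicals are tested blinded on H9 human embryonic stem cells in the pluripotent state, with medium exchanged daily. After background correction, fluorescence from CellTiter-Fluor is scaled against 0.1% DMSO wells, and decreases are scored.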
# [12] = biological target: Estrogen receptor beta (Homo sapiens) (UniProt Q92731); experiment: ATG_hERb_XSP1: Attagene TRANS-FACTORIAL Multi-Species (XSP1) HepG2 Assay for human Estrogen Receptor (ESR2) (AID 2283788)
# Estrogen receptor beta (Homo sapiens), sequence (Q92731 whole entry, looked up, the tested form may be a part): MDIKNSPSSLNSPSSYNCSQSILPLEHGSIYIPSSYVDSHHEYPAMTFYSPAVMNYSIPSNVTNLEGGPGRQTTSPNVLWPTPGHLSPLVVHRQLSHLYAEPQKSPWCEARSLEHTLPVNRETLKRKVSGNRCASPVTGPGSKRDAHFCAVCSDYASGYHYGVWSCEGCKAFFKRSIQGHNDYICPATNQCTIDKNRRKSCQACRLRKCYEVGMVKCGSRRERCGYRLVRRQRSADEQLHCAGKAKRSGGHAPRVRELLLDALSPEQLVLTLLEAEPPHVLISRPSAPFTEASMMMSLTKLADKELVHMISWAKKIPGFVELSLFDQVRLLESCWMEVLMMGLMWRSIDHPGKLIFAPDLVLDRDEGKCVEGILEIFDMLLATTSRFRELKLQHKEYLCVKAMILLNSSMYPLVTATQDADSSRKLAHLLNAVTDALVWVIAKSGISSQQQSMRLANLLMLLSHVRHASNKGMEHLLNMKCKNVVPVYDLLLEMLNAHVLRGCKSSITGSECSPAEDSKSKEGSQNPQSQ
# In short: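 Read-out: reporter mRNA induction by RT-PCR, HpaI digestion and capillary electrophoresis fluorescence, fitted in positive direction relative to DMSO baseline. Human liver HepG2 cells expressing ERβ-Gal4 fusion, dosed 24 h, medium containing 3 nM 6-alpha-fluorotestosterone.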
# [13] = ATG_M_06_XSP1: Attagene TRANS-FACTORIAL Multi-Species (XSP1) HepG2 Assay for M06 Transcription Factor (Internal Marker) (AID 2283790)
# In short: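 Transfected HepG2 multi-reporter system treated 24 h in the presence of 3 nM 6-alpha-fluorotestosterone. The M06 internal marker transcript was quantified by RT-PCR with capillary electrophoresis as a background control, and gain of signal was scored versus DMSO.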
# [14] = ATG_M_61_XSP1: Attagene TRANS-FACTORIAL Multi-Species (XSP1) HepG2 Assay for M61 Transcription Factor (Internal Marker) (AID 2283797)
# In short: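 HepG2 cells transiently transfected with multiplexed GAL4-driven reporter units, dosed 24 h with 3 nM 6-alpha-fluorotestosterone present. Reporter mRNA quantified by RT-PCR, 6-FAM labelling, HpaI digestion and capillary electrophoresis; internal-marker background control, gain of signal versus DMSO.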
# [15] = ATG_M_19_XSP1: Attagene TRANS-FACTORIAL Multi-Species (XSP1) HepG2 Assay for M19 Transcription Factor (Internal Marker) (AID 2283798)
# In short: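 HepG2 cells transiently transfected with multiplexed GAL4-UAS reporter units, dosed 24 h with 3 nM 6-alpha-fluorotestosterone present for partial AR stimulation. Reporter mRNA measured by RT-PCR with capillary electrophoresis; gain-of-signal fitted relative to DMSO.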
# [16] = ATG_M_32_XSP1: Attagene TRANS-FACTORIAL Multi-Species (XSP1) HepG2 Assay for M32 Transcription Factor (Internal Marker) (AID 2283799)
# In short: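 HepG2 cells transiently transfected with multi-species TRANS reporter units, dosed 24 h with 3 nM 6-alpha-fluorotestosterone present. Internal-marker reporter mRNA quantified by RT-PCR and capillary electrophoresis; positive-direction fit versus DMSO.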
# [17] = biological target: Peroxisome proliferator-activated receptor gamma (Homo sapiens) (UniProt P37231); experiment: ATG_hPPARg_XSP1: Attagene TRANS-FACTORIAL Multi-Species (XSP1) HepG2 Assay for human Peroxisome Proliferator-activated Receptor gamma (PPARg) (AID 2283800)
# Peroxisome proliferator-activated receptor gamma (Homo sapiens), sequence (P37231 whole entry, looked up, the tested form may be a part): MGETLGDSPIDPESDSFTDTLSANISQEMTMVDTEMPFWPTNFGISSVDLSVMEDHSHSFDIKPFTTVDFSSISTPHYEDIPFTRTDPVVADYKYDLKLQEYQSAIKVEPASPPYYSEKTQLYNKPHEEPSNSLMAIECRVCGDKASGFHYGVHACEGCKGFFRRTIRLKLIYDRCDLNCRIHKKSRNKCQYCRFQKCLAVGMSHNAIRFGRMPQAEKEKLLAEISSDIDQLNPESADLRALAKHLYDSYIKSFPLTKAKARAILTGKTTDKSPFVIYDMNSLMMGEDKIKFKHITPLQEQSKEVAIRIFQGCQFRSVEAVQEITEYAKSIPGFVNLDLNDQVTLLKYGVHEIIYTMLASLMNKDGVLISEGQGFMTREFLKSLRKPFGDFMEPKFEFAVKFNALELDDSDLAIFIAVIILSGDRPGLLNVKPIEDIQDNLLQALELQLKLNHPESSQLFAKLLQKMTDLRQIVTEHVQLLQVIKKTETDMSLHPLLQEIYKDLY
# In short: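 HepG2 cells transiently transfected with GAL4-UAS reporter units carrying chimeric NR-Gal4 proteins; 3 nM 6-alpha-fluorotestosterone present. After 24 h dosing, reporter mRNA quantified by RT-PCR and capillary electrophoresis; gain of signal relative to DMSO.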
# [18] = test system: zebrafish Peroxisome Proliferator-activated Receptor gamma (PPARg), gene 557037; experiment: ATG_zfPPARg_XSP1: Attagene TRANS-FACTORIAL Multi-Species (XSP1) HepG2 Assay for zebrafish Peroxisome Proliferator-activated Receptor gamma (PPARg) (AID 2283801)
# In short: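 HepG2 cells transiently transfected with GAL4-UAS reporter units including a zebrafish PPARg–GAL4 chimera, dosed 24 h with 3 nM 6-alpha-fluorotestosterone present. Reporter mRNA quantified by RT-PCR, FAM labelling, HpaI digestion and capillary electrophoresis; induction versus DMSO.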
smiles,measurement,setting,value
O=P1(N(CCCl)CCCl)NCCCO1 (configuration not stated),outcome,[1],inactive
same,outcome,[2],inactive
Cc1ccc([N+](=O)[O-])cc1C,outcome,[1],inactive
same,outcome,[2],inactive
same,outcome,[3],inactive
O=C(O)C(Cl)Cl,outcome,[1],inactive
same,outcome,[2],inactive
CCCCOCC1CO1 (configuration not stated),outcome,[1],inactive
same,outcome,[2],inactive
same,outcome,[3],inactive
Nc1ccc(Cl)cc1,AC50,[1],5.62 µM (active)
same,AC50,[2],8.97 µM (active)
same,AC50,[3],8.49 µM (active)
same,outcome,[3],inactive
O=[N+]([O-])c1ccc(Cl)c(Cl)c1,outcome,[1],inactive
same,outcome,[2],inactive
CC(Cc1ccc(OCC(=O)O)cc1)NCC(O)c1csc(C(F)(F)F)n1 (configuration not stated),outcome,[1],inactive
same,outcome,[2],inactive
same,outcome,[3],inactive
O=c1ssc(Cl)c1Cl,AC50,[1],0.671 µM (active)
same,outcome,[2],inactive
same,outcome,[3],inactive
CCOP(=S)(Oc1ccc([N+](=O)[O-])cc1)c1ccccc1 (configuration not stated),AC50,[1],50 µM (active)
same,AC50,[2],14.9 µM (active)
CCOP(=S)(OCC)SCSCC,AC50,[1],83.4 µM (active)
same,outcome,[2],inactive
CCOc1ccc(C(C)(C)COCc2cccc(Oc3ccccc3)c2)cc1,outcome,[1],inactive
same,AC50,[2],50 µM (active)
O=P(Oc1ccccc1)(Oc1ccccc1)Oc1ccccc1,outcome,[4],inactive
same,AC50,[5],5.84 µM (active)
same,AC50,[6],2.77 µM (active)
same,outcome,[7],inactive
same,AC50,[8],0.8 µM (active)
same,AC50,[9],0.991 µM (active)
same,AC50,[10],1.66 µM (active)
same,AC50,[3],86.8 µM (active)
same,outcome,[11],inactive
same,outcome,[12],inactive
same,outcome,[13],inactive
same,outcome,[14],inactive
same,outcome,[15],inactive
same,outcome,[16],inactive
same,AC50,[17],6.88 µM (active)
same,AC50,[18],8.08 µM (active)
O=C(O)CF,outcome,[1],inactive
same,outcome,[2],inactive
same,outcome,[3],inactive
